We go through 40 molecules from the supplement of paper PMC9950053.

Counter-ions that a name gives are not always drawn.

The assay has as its system Danio rerio larvae (5 dpf). Put plainly: combined upward orientation toward moving lines (periods 7-14) minus DMSO control (percentage points); higher = more orientation with moving lines than DMSO larvae. The conditions noted are these: 10 µM; exposure time: 3 h pre-incubation + 3 h imaging. As to the method:
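Wild-type 5 dpf zebrafish larvae (n=48 per drug, 96-well plates, 28.5 °C) were exposed to Tocris FDA-approved library compounds at 10 µM (0.1% DMSO) for 3 h before and 3 h during imaging. Images were taken every 6 s during visual (moving coloured lines) and acoustic stimuli, and larvae were tracked with the DeepLabCut-based Z-LaP Tracker. Each behavioural measure is the treated-group mean minus the DMSO vehicle control mean (n=844), in percentage points. This mapping covers compounds with 4-character plate codes.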
`CN1CCC[C@@H]1CCO[C@](C)(c1ccccc1)c1ccc(Cl)cc1` [Clemastine fumarate]: the “combined upward orientation toward moving lines” value is 4.64.
Regarding `Cc1ccc(NC(=O)c2ccc(CN3CCN(C)CC3)cc2)cc1Nc1nccc(-c2cccnc2)n1` [Imatinib mesylate], the “combined upward orientation toward moving lines” value is -1.28.
The value for `C=C1[C@H](CO)[C@@H](O)C[C@@H]1n1cnc2c(=O)[nH]c(N)nc21` [Entecavir] was -3.62.
In the case of `COc1cccc2c1C(=O)c1c(O)c3c(c(O)c1C2=O)C[C@@](O)(C(=O)CO)C[C@@H]3O[C@H]1C[C@H](N)[C@H](O)[C@H](C)O1` [Doxorubicin hydrochloride], the “combined upward orientation toward moving lines” value is -1.38.
The value for `Brc1c(NC2=NCCN2)ccc2nccnc12` was -1.14; that for `C[C@]12CC[C@@H]3c4ccc(O)cc4C[C@@H](CCCCCCCCC[S+]([O-])CCCC(F)(F)C(F)(F)F)[C@H]3[C@@H]1CC[C@@H]2O` (stereo not given in full) was 0.781.
Take `OC(CNCC(O)C1CCc2cc(F)ccc2O1)C1CCc2cc(F)ccc2O1` (stereo not given) [Nebivolol hydrochloride]: the “combined upward orientation toward moving lines” value is -7.15.
`CCCCNc1cc(C(=O)O)cc(S(N)(=O)=O)c1Oc1ccccc1` [Bumetanide]: the “combined upward orientation toward moving lines” value was -3.42.
As to `CN1CCN2c3ncccc3Cc3ccccc3C2C1` (stereo not given) [Mirtazapine], the “combined upward orientation toward moving lines” value was -11.4.
For `Cc1cc(C2CCCCC2)n(O)c(=O)c1` [Ciclopirox] the value was -27.9; for `CCCCC(=O)N(Cc1ccc(-c2ccccc2-c2nnn[nH]2)cc1)[C@H](C(=O)O)C(C)C` [Valsartan], 2.9.
The value for `COc1c(C)c2c(c(O)c1C/C=C(\C)CCC(=O)OCCN1CCOCC1)C(=O)OC2` [Mycophenolate mofetil] was 4.45; that for `N[C@@H]1[C@H]2CN(c3nc4c(cc3F)c(=O)c(C(=O)O)cn4-c3ccc(F)cc3F)C[C@@H]12` [Trovafloxacin mesylate] was -3.7; that for `NS(=O)(=O)c1cc(C(=O)O)c(NCc2ccco2)cc1Cl` [Furosemide] was -2.41.
Take `CNC(=O)c1ccccc1Sc1ccc2c(/C=C/c3ccccn3)n[nH]c2c1` [Axitinib]: the “combined upward orientation toward moving lines” value was found to be 4.21.
For `CC1CNc2c(cccc2S(=O)(=O)N[C@@H](CCCNC(=N)N)C(=O)N2CC[C@@H](C)C[C@@H]2C(=O)O)C1` (stereo not given in full) [Argatroban] the value was 0.479.
The value for `CCOC(=O)[C@H](CCc1ccccc1)N[C@@H](C)C(=O)N1[C@H](C(=O)O)C[C@@H]2CCC[C@@H]21` [Ramipril] was -5.05.
For `COc1ccc(C[C@@H](C)NC[C@H](O)c2ccc(O)c(NC=O)c2)cc1` [Arformoterol tartrate], the “combined upward orientation toward moving lines” value is 0.636.
For `Cc1cn([C@H]2C=C[C@@H](CO)O2)c(=O)[nH]c1=O` [Stavudine] the value was -0.971; for `C#C[C@]1(O)CC[C@H]2[C@@H]3CCC4=CC(=O)CC[C@@H]4[C@H]3CC[C@@]21CC` [Levonorgestrel], 5.76; for `CCc1c2c(nc3ccc(OC(=O)N4CCC(N5CCCCC5)CC4)cc13)-c1cc3c(c(=O)n1C2)COC(=O)[C@]3(O)CC`, -3.82.
For `COc1cc2nc(N3CCN(C(=O)c4ccco4)CC3)nc(N)c2cc1OC` [Prazosin hydrochloride] the value was -10.6; for `CC(CCc1ccc(O)cc1)NCCc1ccc(O)c(O)c1` (stereo not given) [Dobutamine hydrochloride], 0.917.
The value for `CC1(C)O[C@@H]2[C@@H](CO[C@@]3(COS(N)(=O)=O)OC(C)(C)O[C@@H]23)O1` [Topiramate] was -4.17.
As to `Cc1ccc(-c2cc(C(F)(F)F)nn2-c2ccc(S(N)(=O)=O)cc2)cc1` [Celecoxib], the “combined upward orientation toward moving lines” value is -15.8.
The value for `O=C(NCC1CCCCN1)c1cc(OCC(F)(F)F)ccc1OCC(F)(F)F` (stereo not given) [Flecainide acetate] was -3.7.
The value for `Cc1cccc(C)c1OCC(C)N` (stereo not given) [Mexiletine hydrochloride] was -1.93; that for `CC/C(=C(\c1ccccc1)c1ccc(OCCN(C)C)cc1)c1ccccc1` [Tamoxifen citrate] was -3.88.
For `NS(=O)(=O)Cc1noc2ccccc12` [Zonisamide] the value was 1.75; for `CCCCCOC(=O)Nc1nc(=O)n([C@@H]2O[C@H](C)[C@@H](O)[C@H]2O)cc1F` [Capecitabine], -0.314; for `O=c1[nH]c(=O)n([C@H]2C[C@H](O)[C@@H](CO)O2)cc1C(F)(F)F` [Trifluorothymidine], -3.41.
Consider `COc1ccc(Cl)cc1C(=O)NCCc1ccc(S(=O)(=O)NC(=O)NC2CCCCC2)cc1` [Glibenclamide], for which the “combined upward orientation toward moving lines” value is -10.9.
The value for `O=C(Nc1c(Cl)cncc1Cl)c1ccc(OC(F)F)c(OCC2CC2)c1` [Roflumilast] was -2.52.
The value for `CS(=O)(=O)CCNCc1ccc(-c2ccc3ncnc(Nc4ccc(OCc5cccc(F)c5)c(Cl)c4)c3c2)o1` [Lapatinib] was 1.75.
The value for `CC(=O)O[C@]1(C(C)=O)CC[C@H]2[C@@H]3C=C(C)C4=CC(=O)CC[C@]4(C)[C@H]3CC[C@@]21C` [Megestrol Acetate] was -1.8; that for `O=C(O)c1cc(/N=N/c2ccc(S(=O)(=O)Nc3ccccn3)cc2)ccc1O` [Sulfasalazine] was -3.42; that for `CCOC(=O)c1ncn2c1CN(C)C(=O)c1cc(F)ccc1-2` [Flumazenil] was 2.99.
In the case of `CCCN(CCC)S(=O)(=O)c1ccc(C(=O)O)cc1` [Probenecid], the “combined upward orientation toward moving lines” value was -6.67.
For `CN(C)CCc1c[nH]c2ccc(Cn3cncn3)cc12` [Rizatriptan benzoate] the value was -1.53; for `Nc1cc(N2CCCCC2)nc(N)[n+]1[O-]` [Minoxidil], -2.16.
